Columns and labels:
Test in all cases: DAPPL (digital affinity profiling via proximity ligation, sequencing); 10 mM Tris-HCl pH 7.5, 50 mM NaCl, 1 mM DTT, 4% glycerol, room temperature, 30 min; GST-TFs on glutathione beads, 16-mer random dsDNA library, 0.1% formaldehyde crosslink after washing; high values mean tight binding
FEV = molecular target: T1, FEV (Homo sapiens, UniProt Q99581 1-238); conditions: protein: recombinant; tags: N-terminal GST; dsDNA, one strand shown
T1 sequence: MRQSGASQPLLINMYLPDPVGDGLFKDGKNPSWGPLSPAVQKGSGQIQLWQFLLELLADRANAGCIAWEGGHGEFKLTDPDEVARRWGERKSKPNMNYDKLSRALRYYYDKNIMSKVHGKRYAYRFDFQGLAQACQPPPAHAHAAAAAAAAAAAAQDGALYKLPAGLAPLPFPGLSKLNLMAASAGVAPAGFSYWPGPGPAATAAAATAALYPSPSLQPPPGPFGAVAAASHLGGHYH
Summary of the method: (§1)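 The binding signal reported is, for every hexamer, its read frequency for a factor over its read frequency for the tag-only sample. Reads came from pools of yeast-expressed, GST-fused human transcription factors on glutathione beads, barcoded with DNA and mixed with that sample, which were incubated with 200 nmole of a random double-stranded 16-mer DNA library in Tris/NaCl/DTT/glycerol buffer at room temperature for 30 min. After washing, the pools were crosslinked with 0.1% formaldehyde, proximity-ligated with BsaI/T4 ligase for 1 h at 37 °C, PCR-amplified and sequenced on an Illumina NextSeq500.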

ETV5 = ETV5 (Homo sapiens, UniProt P41161 1-510); conditions: protein: recombinant; tags: N-terminal GST; dsDNA, one strand shown
ETV5, sequence (P41161 whole entry): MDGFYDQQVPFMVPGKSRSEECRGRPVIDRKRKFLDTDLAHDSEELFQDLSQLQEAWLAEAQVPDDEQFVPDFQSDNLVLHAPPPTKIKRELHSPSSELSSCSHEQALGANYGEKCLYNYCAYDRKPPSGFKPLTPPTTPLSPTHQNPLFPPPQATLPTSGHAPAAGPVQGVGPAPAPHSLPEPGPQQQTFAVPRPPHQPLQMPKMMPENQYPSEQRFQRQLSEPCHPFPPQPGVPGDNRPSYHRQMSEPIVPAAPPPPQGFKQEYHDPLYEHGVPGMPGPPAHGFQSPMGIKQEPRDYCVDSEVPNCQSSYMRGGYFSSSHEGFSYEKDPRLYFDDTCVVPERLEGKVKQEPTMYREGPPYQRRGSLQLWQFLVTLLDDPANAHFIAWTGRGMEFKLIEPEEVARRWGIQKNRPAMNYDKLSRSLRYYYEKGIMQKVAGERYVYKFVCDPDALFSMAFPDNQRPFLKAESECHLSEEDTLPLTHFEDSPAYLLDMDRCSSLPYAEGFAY
Summary of the method: as §1

HSF1 = HSF1 (Homo sapiens, UniProt Q00613 1-529); conditions: protein: recombinant; tags: N-terminal GST; chain copies: 3; dsDNA, one strand shown
HSF1, sequence (Q00613 whole entry): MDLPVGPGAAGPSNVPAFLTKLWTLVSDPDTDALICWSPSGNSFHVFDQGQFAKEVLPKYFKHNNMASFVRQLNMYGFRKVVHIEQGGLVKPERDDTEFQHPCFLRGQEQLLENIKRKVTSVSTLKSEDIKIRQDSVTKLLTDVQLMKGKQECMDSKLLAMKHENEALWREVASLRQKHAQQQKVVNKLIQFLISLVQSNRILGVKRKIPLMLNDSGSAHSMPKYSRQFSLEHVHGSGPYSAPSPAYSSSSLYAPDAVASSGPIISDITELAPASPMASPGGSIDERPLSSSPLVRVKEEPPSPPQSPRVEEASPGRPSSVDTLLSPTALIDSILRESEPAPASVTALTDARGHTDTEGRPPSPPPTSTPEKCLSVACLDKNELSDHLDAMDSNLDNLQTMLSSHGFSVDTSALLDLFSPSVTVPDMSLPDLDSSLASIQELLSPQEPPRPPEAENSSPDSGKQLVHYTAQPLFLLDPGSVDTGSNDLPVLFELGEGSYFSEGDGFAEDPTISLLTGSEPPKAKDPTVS
Summary of the method: as §1

SPIC = molecular target: T2, SPIC (Homo sapiens, UniProt Q8N5J4 1-248); conditions: protein: recombinant; tags: N-terminal GST; dsDNA, one strand shown
T2 sequence: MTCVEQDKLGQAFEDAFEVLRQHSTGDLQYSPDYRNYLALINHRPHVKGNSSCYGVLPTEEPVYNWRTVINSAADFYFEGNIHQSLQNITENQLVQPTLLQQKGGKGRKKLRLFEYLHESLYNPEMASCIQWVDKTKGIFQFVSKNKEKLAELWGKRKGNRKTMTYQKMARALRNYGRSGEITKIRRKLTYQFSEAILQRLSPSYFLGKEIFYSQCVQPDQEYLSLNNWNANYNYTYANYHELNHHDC
Summary of the method: as §1

ELF4 = ELF4 (Homo sapiens, UniProt Q99607 1-663); conditions: protein: recombinant; tags: N-terminal GST; dsDNA, one strand shown
ELF4, sequence (Q99607 whole entry): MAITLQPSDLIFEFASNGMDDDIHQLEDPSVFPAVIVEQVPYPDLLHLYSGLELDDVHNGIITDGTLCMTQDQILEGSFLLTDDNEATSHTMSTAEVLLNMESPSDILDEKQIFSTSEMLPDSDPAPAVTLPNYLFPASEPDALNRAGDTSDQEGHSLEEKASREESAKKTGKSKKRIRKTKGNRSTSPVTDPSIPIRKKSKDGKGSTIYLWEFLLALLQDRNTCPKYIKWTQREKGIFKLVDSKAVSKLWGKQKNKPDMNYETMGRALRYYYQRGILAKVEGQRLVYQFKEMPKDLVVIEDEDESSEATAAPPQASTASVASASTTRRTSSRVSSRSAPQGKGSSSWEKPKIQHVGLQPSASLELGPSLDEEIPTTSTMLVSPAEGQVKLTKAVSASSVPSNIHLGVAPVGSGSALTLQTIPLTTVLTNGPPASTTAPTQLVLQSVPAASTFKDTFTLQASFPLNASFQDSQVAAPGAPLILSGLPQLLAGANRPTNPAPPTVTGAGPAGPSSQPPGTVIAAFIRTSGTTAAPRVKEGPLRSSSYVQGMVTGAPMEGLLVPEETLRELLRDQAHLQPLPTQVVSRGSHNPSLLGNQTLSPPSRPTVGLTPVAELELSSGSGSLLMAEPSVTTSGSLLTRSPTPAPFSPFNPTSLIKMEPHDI
Summary of the method: as §1

ELK4 = molecular target: T3, ELK4 (Homo sapiens, UniProt P28324-2 1-405); conditions: protein: recombinant; tags: N-terminal GST; dsDNA, one strand shown
T3 sequence: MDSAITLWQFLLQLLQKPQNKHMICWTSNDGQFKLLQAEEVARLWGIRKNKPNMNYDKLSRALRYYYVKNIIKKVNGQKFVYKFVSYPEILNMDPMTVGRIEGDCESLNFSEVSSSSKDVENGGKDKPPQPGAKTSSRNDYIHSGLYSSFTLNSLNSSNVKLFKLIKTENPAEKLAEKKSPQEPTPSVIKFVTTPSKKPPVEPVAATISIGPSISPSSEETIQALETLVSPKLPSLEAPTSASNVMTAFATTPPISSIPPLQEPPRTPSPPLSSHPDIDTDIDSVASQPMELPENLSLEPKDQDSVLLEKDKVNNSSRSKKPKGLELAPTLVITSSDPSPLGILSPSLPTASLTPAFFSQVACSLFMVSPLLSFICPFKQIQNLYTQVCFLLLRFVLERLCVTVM
Summary of the method: as §1

ETV2 = molecular target: T4, ETV2 (Homo sapiens, UniProt O00321 1-342); conditions: protein: recombinant; tags: N-terminal GST; dsDNA, one strand shown
T4 sequence: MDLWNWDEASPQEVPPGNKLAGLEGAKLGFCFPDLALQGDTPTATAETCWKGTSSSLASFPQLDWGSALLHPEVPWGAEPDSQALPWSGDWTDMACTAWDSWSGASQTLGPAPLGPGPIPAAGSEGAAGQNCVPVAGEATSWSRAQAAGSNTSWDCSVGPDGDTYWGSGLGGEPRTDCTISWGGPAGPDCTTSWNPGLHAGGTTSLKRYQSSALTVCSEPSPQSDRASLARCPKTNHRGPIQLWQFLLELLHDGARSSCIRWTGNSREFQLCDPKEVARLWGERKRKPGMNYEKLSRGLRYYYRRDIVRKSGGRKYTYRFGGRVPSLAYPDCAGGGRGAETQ
Summary of the method: as §1

ELF3 = molecular target: T5, ELF3 (Homo sapiens, UniProt P78545 1-371); conditions: protein: recombinant; tags: N-terminal GST; dsDNA, one strand shown
T5 sequence: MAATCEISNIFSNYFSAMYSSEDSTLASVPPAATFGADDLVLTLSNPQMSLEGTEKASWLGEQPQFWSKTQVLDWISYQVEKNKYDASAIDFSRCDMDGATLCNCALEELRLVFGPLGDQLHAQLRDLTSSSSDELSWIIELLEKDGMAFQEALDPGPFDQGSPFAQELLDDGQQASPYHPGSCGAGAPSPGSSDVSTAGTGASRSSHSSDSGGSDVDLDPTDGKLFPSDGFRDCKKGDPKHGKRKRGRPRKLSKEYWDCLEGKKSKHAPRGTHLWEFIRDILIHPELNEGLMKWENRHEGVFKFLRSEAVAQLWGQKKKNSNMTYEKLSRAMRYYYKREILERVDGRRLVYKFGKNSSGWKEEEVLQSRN
Summary of the method: as §1

ETV1 = ETV1 (Homo sapiens, UniProt P50549 1-477); conditions: protein: recombinant; tags: N-terminal GST; dsDNA, one strand shown
ETV1, sequence (P50549 whole entry): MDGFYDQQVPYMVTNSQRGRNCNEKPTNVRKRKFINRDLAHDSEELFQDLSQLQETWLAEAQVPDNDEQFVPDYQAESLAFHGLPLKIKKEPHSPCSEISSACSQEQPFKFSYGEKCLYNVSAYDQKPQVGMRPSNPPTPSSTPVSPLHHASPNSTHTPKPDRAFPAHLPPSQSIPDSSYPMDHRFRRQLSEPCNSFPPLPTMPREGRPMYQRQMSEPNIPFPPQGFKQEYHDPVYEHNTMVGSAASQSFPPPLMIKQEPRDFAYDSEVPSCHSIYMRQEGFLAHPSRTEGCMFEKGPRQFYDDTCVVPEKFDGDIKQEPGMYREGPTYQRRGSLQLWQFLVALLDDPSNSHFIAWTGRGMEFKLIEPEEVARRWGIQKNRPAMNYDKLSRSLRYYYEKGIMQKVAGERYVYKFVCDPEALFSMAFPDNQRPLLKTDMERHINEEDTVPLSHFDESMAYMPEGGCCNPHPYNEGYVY
Summary of the method: as §1

ERF = molecular target: T6, ERF (Homo sapiens, UniProt P50548 1-548); conditions: protein: recombinant; tags: N-terminal GST; dsDNA, one strand shown
T6 sequence: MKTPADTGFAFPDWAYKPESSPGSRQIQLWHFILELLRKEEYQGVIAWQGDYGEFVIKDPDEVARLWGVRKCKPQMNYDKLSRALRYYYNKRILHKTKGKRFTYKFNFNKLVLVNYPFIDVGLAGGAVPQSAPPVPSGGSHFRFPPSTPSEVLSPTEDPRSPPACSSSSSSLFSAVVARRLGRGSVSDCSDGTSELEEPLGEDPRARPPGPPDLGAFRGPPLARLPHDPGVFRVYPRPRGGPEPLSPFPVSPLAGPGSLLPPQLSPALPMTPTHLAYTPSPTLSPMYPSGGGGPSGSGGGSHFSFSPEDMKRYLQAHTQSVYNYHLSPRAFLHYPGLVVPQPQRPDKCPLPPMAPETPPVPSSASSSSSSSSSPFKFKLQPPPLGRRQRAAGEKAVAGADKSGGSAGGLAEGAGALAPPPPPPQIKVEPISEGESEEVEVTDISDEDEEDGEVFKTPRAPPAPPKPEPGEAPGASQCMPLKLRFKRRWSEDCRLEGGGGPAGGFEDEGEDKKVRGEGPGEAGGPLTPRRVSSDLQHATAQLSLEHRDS
Summary of the method: as §1

ETV3L = molecular target: T7, ETV3L (Homo sapiens, UniProt Q6ZN32 1-361); conditions: protein: recombinant; tags: N-terminal GST; dsDNA, one strand shown
T7 sequence: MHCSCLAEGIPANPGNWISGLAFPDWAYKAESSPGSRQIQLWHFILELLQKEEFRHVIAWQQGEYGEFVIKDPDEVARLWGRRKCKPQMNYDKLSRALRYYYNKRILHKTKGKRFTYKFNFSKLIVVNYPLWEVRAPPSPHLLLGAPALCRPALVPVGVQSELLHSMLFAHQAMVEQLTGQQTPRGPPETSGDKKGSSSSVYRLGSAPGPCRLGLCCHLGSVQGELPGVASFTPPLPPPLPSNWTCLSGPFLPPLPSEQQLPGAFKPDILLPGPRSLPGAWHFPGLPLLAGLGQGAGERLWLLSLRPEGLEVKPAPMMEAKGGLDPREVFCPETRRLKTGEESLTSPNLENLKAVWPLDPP
Summary of the method: as §1

ETS2 = molecular target: T8, ETS2 (Homo sapiens, UniProt P15036 1-469); conditions: protein: recombinant; tags: N-terminal GST; dsDNA, one strand shown
T8 sequence: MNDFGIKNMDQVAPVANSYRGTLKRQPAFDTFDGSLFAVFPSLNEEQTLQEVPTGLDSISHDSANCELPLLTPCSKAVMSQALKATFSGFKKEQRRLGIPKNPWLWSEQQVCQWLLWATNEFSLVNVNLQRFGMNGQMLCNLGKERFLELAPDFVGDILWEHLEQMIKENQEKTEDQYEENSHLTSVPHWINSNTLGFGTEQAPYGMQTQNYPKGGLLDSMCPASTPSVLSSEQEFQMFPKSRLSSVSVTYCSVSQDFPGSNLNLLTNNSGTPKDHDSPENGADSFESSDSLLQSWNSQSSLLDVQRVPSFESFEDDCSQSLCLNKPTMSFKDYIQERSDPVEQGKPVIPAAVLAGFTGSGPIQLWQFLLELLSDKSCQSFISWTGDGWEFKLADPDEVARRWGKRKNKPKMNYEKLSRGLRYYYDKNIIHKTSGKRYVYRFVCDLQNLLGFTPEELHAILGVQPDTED
Summary of the method: as §1

SPDEF = molecular target: T9, SPDEF (Homo sapiens, UniProt O95238 1-335); conditions: protein: recombinant; tags: N-terminal GST; dsDNA, one strand shown
T9 sequence: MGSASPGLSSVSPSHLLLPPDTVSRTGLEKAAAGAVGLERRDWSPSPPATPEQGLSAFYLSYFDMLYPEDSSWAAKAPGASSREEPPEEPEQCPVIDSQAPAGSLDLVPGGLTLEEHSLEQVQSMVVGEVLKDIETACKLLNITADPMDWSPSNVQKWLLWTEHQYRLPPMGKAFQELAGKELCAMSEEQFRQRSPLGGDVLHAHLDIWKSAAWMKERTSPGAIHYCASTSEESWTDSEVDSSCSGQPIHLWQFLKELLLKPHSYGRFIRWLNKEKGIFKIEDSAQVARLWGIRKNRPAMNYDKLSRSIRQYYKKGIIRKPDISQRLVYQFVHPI
Summary of the method: as §1

ETV7 = molecular target: T10, ETV7 (Homo sapiens, UniProt Q9Y603 1-341); conditions: protein: recombinant; tags: N-terminal GST; dsDNA, one strand shown
T10 sequence: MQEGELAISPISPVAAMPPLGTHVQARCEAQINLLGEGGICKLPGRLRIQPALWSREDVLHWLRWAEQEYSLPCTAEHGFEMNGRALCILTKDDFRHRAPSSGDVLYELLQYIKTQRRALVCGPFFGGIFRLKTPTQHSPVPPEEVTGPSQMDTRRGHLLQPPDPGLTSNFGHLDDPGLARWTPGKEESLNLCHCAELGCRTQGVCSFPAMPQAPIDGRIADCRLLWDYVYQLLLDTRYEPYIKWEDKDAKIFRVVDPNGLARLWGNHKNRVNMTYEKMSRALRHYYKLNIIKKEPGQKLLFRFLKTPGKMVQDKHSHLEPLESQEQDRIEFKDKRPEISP
Summary of the method: as §1

ELF5 = molecular target: T11, ELF5 (Homo sapiens, UniProt Q9UKW6-2 1-255); conditions: protein: recombinant; tags: N-terminal GST; dsDNA, one strand shown
T11 sequence: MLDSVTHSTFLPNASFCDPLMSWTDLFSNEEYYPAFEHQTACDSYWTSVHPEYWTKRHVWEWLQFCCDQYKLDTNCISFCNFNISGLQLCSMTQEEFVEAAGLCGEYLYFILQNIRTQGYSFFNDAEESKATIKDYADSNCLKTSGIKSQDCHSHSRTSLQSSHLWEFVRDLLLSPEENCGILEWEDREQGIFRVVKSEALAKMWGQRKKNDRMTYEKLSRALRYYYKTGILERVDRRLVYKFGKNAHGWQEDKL
Summary of the method: as §1

ETV3 = molecular target: T12, ETV3 (Homo sapiens, UniProt P41162-2 1-143); conditions: protein: recombinant; tags: N-terminal GST; dsDNA, one strand shown
T12 sequence: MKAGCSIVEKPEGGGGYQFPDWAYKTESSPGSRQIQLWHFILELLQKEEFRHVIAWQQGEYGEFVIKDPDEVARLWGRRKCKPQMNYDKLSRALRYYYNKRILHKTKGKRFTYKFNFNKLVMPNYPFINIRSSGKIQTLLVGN
Summary of the method: as §1

ETV6 = ETV6 (Homo sapiens, UniProt P41212 1-452); conditions: protein: recombinant; tags: N-terminal GST; dsDNA, one strand shown
ETV6, sequence (P41212 whole entry): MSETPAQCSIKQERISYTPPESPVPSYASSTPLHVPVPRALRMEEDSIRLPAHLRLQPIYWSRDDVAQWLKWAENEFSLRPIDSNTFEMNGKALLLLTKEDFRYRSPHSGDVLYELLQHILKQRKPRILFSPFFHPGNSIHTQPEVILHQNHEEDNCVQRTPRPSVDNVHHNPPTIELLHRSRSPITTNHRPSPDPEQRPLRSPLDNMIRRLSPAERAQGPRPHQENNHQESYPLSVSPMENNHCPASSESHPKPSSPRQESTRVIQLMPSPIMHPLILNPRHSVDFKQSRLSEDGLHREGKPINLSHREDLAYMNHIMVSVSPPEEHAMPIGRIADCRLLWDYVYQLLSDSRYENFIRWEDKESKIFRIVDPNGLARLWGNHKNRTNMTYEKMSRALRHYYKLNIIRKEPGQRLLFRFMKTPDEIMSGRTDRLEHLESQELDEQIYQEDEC
Summary of the method: as §1

Sequence: GACCTG
- binding signal (FEV): 1.32 fold enrichment (6-mer frequency, TF over GST control)
- binding signal (ETV5): 1.28 fold enrichment (6-mer frequency, TF over GST control)
- binding signal (HSF1): 1.01 fold enrichment (6-mer frequency, TF over GST control)
- binding signal (SPIC): 1.24 fold enrichment (6-mer frequency, TF over GST control)
- binding signal (ELF4): 1.28 fold enrichment (6-mer frequency, TF over GST control)
- binding signal (ELK4): 1.29 fold enrichment (6-mer frequency, TF over GST control)
- binding signal (ETV2): 1.45 fold enrichment (6-mer frequency, TF over GST control)
- binding signal (ELF3): 1.2 fold enrichment (6-mer frequency, TF over GST control)
- binding signal (ETV1): 1.21 fold enrichment (6-mer frequency, TF over GST control)
- binding signal (ERF): 1.13 fold enrichment (6-mer frequency, TF over GST control)
- binding signal (ETV3L): 1.33 fold enrichment (6-mer frequency, TF over GST control)
- binding signal (ETS2): 1.19 fold enrichment (6-mer frequency, TF over GST control)
- binding signal (SPDEF): 1.12 fold enrichment (6-mer frequency, TF over GST control)
- binding signal (ETV7): 1.17 fold enrichment (6-mer frequency, TF over GST control)
- binding signal (ELF5): 1.21 fold enrichment (6-mer frequency, TF over GST control)
- binding signal (ETV3): 1.17 fold enrichment (6-mer frequency, TF over GST control)
- binding signal (ETV6): 1.14 fold enrichment (6-mer frequency, TF over GST control)

Source: PMC7862700, “An all-to-all approach to the identification of sequence-specific readers for epigenetic DNA modifications on cytosine”
